Bioassay records (PubChem)
Tg IFNy HTS – blocks Toxoplasma gondii growth in the presence of IFN-gamma. Toxoplasma gondii growth in IFN-gamma-treated host cells; hits give low values. activity change, negative = inhibition, % (test concentration not listed). 69,000 tested, 3.8% active; in the data active means activity change below about -70%, passing the limit was not always enough;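 further: host cells are HeLa cells infected with Toxoplasma gondii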
* marks the source's active call; other numbers are inactive results; i = inactive; ! = a repeat was not active. Many of the other results were omitted from the sample, so hits are more common in it than they were.

SMILES	Tg IFNy HTS
O=C(c1ccc2nc(NC(=O)C34CC5CC(CC(C5)C3)C4)sc2c1)N1CCCCC1	-85*
c1ccc(-n2cncn2)c(CNC2CSCCSC2)c1	0
Cc1nc2nnc3ccc(C(=O)N(C)C)cc3c2n1-c1ccccc1	-3
Cc1ccc(C(=O)Oc2ccc3c(C)cc(=O)oc3c2)cc1	-30
CCc1ccc(NC(=O)CN2C(=O)CCc3cc(S(=O)(=O)N4CCCCC4)ccc32)cc1	-97*
O=C1N(c2ccccc2)CCC12CCN(Cc1cc3n(n1)CCNC3)CC2	-7
Cc1ccc(C)c(NC(=O)c2ccc(Nc3nnc(C)c4ccccc34)cc2)c1	-88*
Cc1[nH][nH]c(=O)c1C(c1cc(C)n(-c2oc(C)c(C)c2C#N)c1C)c1c(C)[nH][nH]c1=O	-67
Cc1ccc(C)c(NC(=O)COc2nc(C)nc3ccccc23)c1	-12
Cc1oc(-c2cccc(Cl)c2)nc1CN(c1ccccc1)S(=O)(=O)c1ccccc1	12
O=C(CCO)N1CCOC2C(Cn3ccnc3)CCC21 (configuration not stated)	209
CC(C)CN(Cc1cnn(C)c1)C(=O)c1cccnc1N1CCOCC1	-7
Cc1ccsc1C(=O)N1CCC[C@]2(C(=O)N(C)C)CN(Cc3cnn(C)c3)C[C@H]2C1	4
CCOC(=O)c1cccnc1-c1ccc(S(C)(=O)=O)cc1	3
COc1ccccc1-c1cc2c(=O)n(Cc3nc(-c4ccccc4)oc3C)ccn2n1	81
COc1ccccc1-c1cc2c(=O)n(Cc3nc(-c4ccccc4OC)oc3C)ccn2n1	i
CCN(CC)c1ccc(C(=C2C=CC(=[N+](CC)CC)C=C2)c2ccccc2)cc1	-74*
CN1CCN(Cc2ccccc2Oc2ncc(C(F)(F)F)cc2Cl)CC1	4
O=S(=O)(NCCN1CCOCC1)c1cccc(C(F)(F)F)c1	-6
CC(c1ccccc1)n1c(SCC(=O)c2csc3ccccc23)n[nH]c1=O (configuration not stated)	-79*
COc1ccc2[nH]cc(CCNC(=O)c3ccc(N4CCCC4)c(S(=O)(=O)N4CCCC4)c3)c2c1	7
COc1ccc(-c2nc(NCCCN3CCN(C)CC3)c3ccccc3n2)cc1	-51
NC(=O)c1ccccc1-c1cccc(C(=O)O)c1	-41
COc1ccccc1OCC(=O)O	25
CC(=O)Nc1ccc(-c2c(-c3ccccc3)ncn2Cc2ccco2)cc1	-3
SMILES	Tg IFNy HTS
O=C(Nc1ccc(-c2nc(-c3cccc(Br)c3)co2)cc1)Nc1ccccc1F	54
Clc1ccc(-c2csc(-c3ccc(-n4cncn4)nc3)n2)cc1	4
CC(=O)c1ccc(N2CCC(C)CC2)c(F)c1	-8
CCOCC12CCCOC1CCN(C(=O)C1=CCCC1)C2 (configuration not stated)	26
Cc1nc(N2CCOC(C(F)(F)F)C2)c2ccsc2n1 (configuration not stated)	-7
COc1ccc(-c2nnc(-c3nc(Nc4cc(C)cc(C)c4)c4ccccc4n3)o2)cc1	-101*
COc1ccc2c3c([nH]c2c1)[C@H](CO)N(S(=O)(=O)c1cn(C)cn1)CC31CCN(CC2CCCCC2)CC1	-34
Cc1nn(Cc2nc(-c3ccc(NC(=O)c4cccc(F)c4)cc3)oc2C)c(C)c1C	49
COc1cc(CCNC(=O)COc2c(C)ccc(C)c2C)ccc1O	19
CCN1c2cc(C)ccc2-n2cccc2C12CCN(S(=O)(=O)c1cc(OC)ccc1OC)CC2	-103*
CCc1ccc(CNC(=O)c2c(O)c3cccnc3n(-c3cccc(F)c3)c2=O)cc1	39
O=C(CCC(=O)N1CCCC2(CCNCC2)CC1)c1ccc(F)cc1	-25
CSc1sc(C2=NNC(O)(C(F)(F)F)C2)c2c1C(=O)CCC2(C)C (configuration not stated)	-96*
CCCN(C)C[C@H]1Oc2cc(/C=C/c3ccccc3)ccc2S(=O)(=O)N([C@H](C)CO)C[C@H]1C	-92*
O=C1CCCN1CC1CCN(C(=O)c2ccc(N3CC=CC3)nc2)CC1	5
CCCc1nc(NCc2nnnn2-c2ccccc2)c2cnn(C)c2n1	-9
Cc1ccc(NC(=O)C(=O)NCCc2sc(-c3cccc(C)c3)nc2C)cc1	-25
Cc1nc(OCC(=O)Nc2ccc(Cl)cc2)c2ccccc2n1	17
CC(C)(C)OC(=O)N1CCCN(C(=O)Nc2ccc(C(F)(F)F)cc2)CC1	-86*
Cn1ccnc1-c1ccc(NCC[C@@H]2C[C@@H]3C=C[C@H]2C3)nn1	463
O=C(O)c1cc2ccccc2s1	-71*
COc1ccc(NC(=O)NCC(c2cccnc2)c2cn(C)c3ccccc23)c(OC)c1 (configuration not stated)	i
CCc1ccccc1NC(=O)c1nc(Nc2ccc(C)cc2)c2ccccc2n1	-86*
O=C(NCc1cccs1)c1c(O)c2cccnc2n(-c2cccc(F)c2)c1=O	262
FC(F)(F)c1ccc(N2CCN(Cc3cc(Cl)cc4c3OCOC4)CC2)nc1	-85*
SMILES	Tg IFNy HTS
Cc1ccc(-c2nc(C(=O)N3CCCCC3c3cccnc3)c3n2CCCCC3)cc1 (configuration not stated)	105
Cc1[nH]c2ccccc2c1CC(=O)N1CCN2C(=O)CN(C)C(=O)C2C1 (configuration not stated)	0
c1ccc(CSc2nnnn2-c2ccc3c(c2)OCO3)nc1	26
COCCSc1nnc(NC(=O)COc2ccc3c(c2)OCO3)s1	-83*
Cc1ccc(CN2CC(C(=O)NCC3CC3)C3(CCOCC3)C2)s1 (configuration not stated)	-23
CCCNC(=O)N(C)C[C@@H]1Oc2cc(C#C[C@@H](C)O)ccc2S(=O)(=O)N([C@@H](C)CO)C[C@H]1C	-62
c1cnc(-c2cc(NC3CCNCC3)nc3[nH]ccc23)cn1	-19
CCn1c2ccccc2c2cc(NC(=O)C3CCN(S(=O)(=O)CC)CC3)ccc21	1
CCc1ccc(CN(C)Cc2nc(-c3cccc(Cl)c3)no2)cc1	6
O=C(Nc1ncn[nH]1)c1sc2ccccc2c1Cl	11
CN(CC1COCCO1)C(=O)c1coc(COc2ccc3ncccc3c2)n1 (configuration not stated)	4
Cc1c(C(F)(F)F)nc(-c2ccc(CN3CCCC(CN)C3)cc2)[nH]c1=O (configuration not stated)	-13
COc1cccc(S(=O)(=O)N2CCCCN3[C@H](CO)[C@H](c4ccc(C#CCC(C)C)cc4)[C@H]3C2)c1	-81*
CN(C)c1ncc2c(n1)C1(CCN(C(=O)C3CC3)C1)COC2 (configuration not stated)	4
O=C(Nc1cc(Cl)ccc1O)c1ccccc1CN1CCOCC1	155
CN(Cc1cc(-c2ccncc2)no1)Cc1ccc(Cl)s1	-13
C[C@@H]1CN(Cc2ccccc2F)CCN1CC(=O)Nc1ccc(N2CCCCCC2)cc1	444
CSc1nccc(-c2ccc(O)cc2)n1	-78*
CC1CCN(S(=O)(=O)c2ccc3c(c2)CCC(=O)N3CC(=O)NC(C)C)CC1	33
O=C1c2ccccc2S(=O)(=O)N1CCCN1CCN(c2ncccn2)CC1	11
Cc1cccc(CN2C[C@H]3CN(C(=O)NC4CC4)C[C@H]3C2=O)c1	4
CC(C)c1ccc(NS(=O)(=O)c2cc3c4c(c2)CCN4C(=O)CC3)cc1	-77*
Cc1[nH]c2ccccc2c1CC(=O)NC(C)c1nncn1C(C)C (configuration not stated)	-2
